Results from PubChem BioAssay (Tox21).
Inconclusive results are not listed. A call without a number means that no potency is given here. A number with no mark means an inactive call. Active and inactive are the calls of the source. Unless noted, calls follow the shape of the dose curve; as a rule, active = well fitted curve in the direction sought with a large enough effect in the repeat runs; inconclusive = weak or mixed curves; inactive = no such curve, though single readings can be large; an effect the other way counts as inactive or inconclusive.

Experiments:
[1] = qHTS assay to identify small molecule antagonists of the thyroid receptor (TR) signaling pathway (AID 743065); also: nearly all actives have a fitted effect of over 55% in size; also: potency is read from the fitted curve at half-maximal effect
Procedure, shortened: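 GH3.TRE-Luc rat pituitary cells (two TREs driving luciferase) were dosed with compound, then stimulated with 1 nM T3 (final) for 23.5 h at 37 C. ONE-Glo luminescence was the read-out, with CellTiter-Fluor fluorescence as the cytotoxicity counter-screen.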

[2] = test system: thyroid hormone receptor (rat, GH3 cells); assay: qHTS assay to identify small molecule agonists of the thyroid receptor (TR) signaling pathway (AID 743066; calls by dose curve)
[3] = target: Estrogen receptor (Homo sapiens) (UniProt P03372); assay: qHTS assay to identify small molecule antagonists of the estrogen receptor alpha (ER-alpha) signaling pathway (AID 743069; active = well fitted curve in the direction sought with a large enough effect in the signal ratio in the repeat runs, not every such curve was filed as active; the % refers to the signal ratio)
Procedure, shortened: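 Beta-lactamase FRET fluorescence is read after 2 hr at room temperature with LiveBLAzer B/G substrate. Before that, ER-alpha-bla HEK293 cells sit 4 hr after plating, then receive compound plus 17beta-estradiol and incubate 18 hr at 37C.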

[4] = qHTS assay to identify small molecule antagonists of the estrogen receptor alpha (ER-alpha) signaling pathway - cell viability counter screen (AID 743074; calls by dose curve;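 also: HEK293 cells carrying ER-alpha-UAS-bla reporter stimulated with 17beta-estradiol; nearly all actives have a fitted effect of over 45% in size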)
[5] = target: Estrogen receptor (Homo sapiens) (UniProt P03372); assay: qHTS assay to identify small molecule agonists of the estrogen receptor alpha (ER-alpha) signaling pathway (AID 743075; calls by dose curve;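 also: HEK293 GripTite cells with ER-alpha and UAS-driven beta-lactamase reporter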)
[6] = target: Estrogen receptor (Homo sapiens) (UniProt P03372); assay: qHTS assay to identify small molecule agonists of the estrogen receptor alpha (ER-alpha) signaling pathway using the BG1 cell line (AID 743079); also: nearly all actives have a fitted effect of over 20% in size
[7] = qHTS assay to identify small molecule antagonists of the estrogen receptor alpha (ER-alpha) signaling pathway using the BG1 cell line (AID 743080; calls by dose curve;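 also: BG1 cells stimulated with 17beta-estradiol alongside compound; series mostly up to about 70 µM; nearly all actives have a fitted effect of over 25% in size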)
Procedure, shortened: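 BG1-Luc-4E2 cells (endogenous full-length ER-alpha, 4xERE luciferase) hormone-starved 5 days in charcoal-stripped FBS, plated 4,000/well for 24 h, then compound plus 17beta-estradiol for 21.5 h at 37 C; ONE-Glo luminescence read.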

[8] = qHTS assay to identify small molecule antagonists of the estrogen receptor alpha (ER-alpha) signaling pathway using the BG1 cell line - cell viability counter screen (AID 743081);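 also: compound given together with 17beta-estradiol as the ER stimulus; nearly all actives have a fitted effect of over 45% in size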; also: potency is read from the fitted curve at half-maximal effect
Aromatase (Homo sapiens) = Aromatase (Homo sapiens) (UniProt P11511); assay: qHTS assay to identify aromatase inhibitors (AID 743083); also: nearly all actives have a fitted effect of over 55% in size; also: potency is read from the fitted curve at half-maximal effect
[9] = qHTS assay to identify aromatase inhibitors - cell viability counter screen (AID 743084);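 also: cells stimulated with testosterone during compound exposure; nearly all actives have a fitted effect of over 55% in size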; also: potency is read from the fitted curve at half-maximal effect
[10] = target: Aryl hydrocarbon receptor (Homo sapiens) (UniProt P35869); assay: qHTS assay to identify small molecule that activate the aryl hydrocarbon receptor (AhR) signaling pathway (AID 743085);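 also: HG2L7.5c1 human HepG2 liver cells with stably integrated DRE-driven firefly reporter; series mostly up to about 70 µM; nearly all actives have a fitted effect of over 15% in size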
Procedure, shortened: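 Steps: seed HepG2-AhR-luc cells; allow 5 h at 37C; pin-transfer test compound or vehicle; incubate 24 h at 37C; add viability dye (30 min, 37C) and read fluorescence; add luciferase substrate (30 min, RT) and read luminescence.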

[11] = qHTS assay to identify small molecule that activate the aryl hydrocarbon receptor (AhR) signaling pathway - cell viability counter screen (AID 743086); also: nearly all actives have a fitted effect of over 45% in size; also: potency is read from the fitted curve at half-maximal effect
Procedure, shortened: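 HepG2-AhR-luc (HG2L7.5c1) cells, 4000/well, treated 24 h at 37 C with compound; viability measured as CellTiter-Fluor fluorescence after 30 min in the same wells as the luciferase read.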

[12] = target: Peroxisome proliferator-activated receptor gamma (Homo sapiens) (UniProt P37231); assay: qHTS assay to identify small molecule antagonists of the peroxisome proliferator-activated receptor gamma (PPARg) signaling pathway (AID 743191; calls by dose curve; also: series mostly up to about 63 µM; nearly all actives have a fitted effect of over 30% in size)
Procedure, shortened: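 GeneBLAzer PPARg UAS-bla HEK293H cells, 5 h post-plating, exposed to compounds 17 h at 37C. LiveBLAzer B/G FRET substrate added for 1 h at room temperature; beta-lactamase reporter read by fluorescence intensity.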

[13] = qHTS assay for small molecule agonists of the antioxidant response element (ARE) signaling pathway (AID 743202; active = well fitted activation curve with a large enough effect in the signal ratio in the repeat runs, not every such curve was filed as active; the % refers to the signal ratio)
Procedure, shortened: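 HepG2 ARE-bla reporter line, 2,000 cells/well; 5 h preincubation 37 C/5% CO2; compound (DMSO) 16 h 37 C; B/G FRET substrate 2 h RT; fluorescence intensity.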

[14] = qHTS assay for small molecule agonists of the antioxidant response element (ARE) signaling pathway - cell viability counter screen (AID 743203; calls by dose curve; also: nearly all actives have a fitted effect of over 55% in size)
Procedure, shortened: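 Parallel cytotoxicity read-out for the ARE-bla screen: HepG2 reporter cells, 16 hrs with compounds, then CellTiter-Glo luminescence.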

[15] = qHTS assay for small molecule activators of the heat shock response signaling pathway - cell viability counter screen (AID 743209); also: nearly all actives have a fitted effect of over 50% in size
Procedure, shortened: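 To flag cytotoxic compounds, HSE-bla HeLa cells plated at 1500 cells/well were dosed for 5 h at 37 C, followed by the reporter FRET read and then CellTiter-Glo, with luminescence recorded 30 min after reagent addition.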

[16] = qHTS assay for small molecule activators of the heat shock response signaling pathway (AID 743210; active = well fitted activation curve with a large enough effect in the signal ratio in the repeat runs, with a control signal flat, not every such curve was filed as active; the % refers to the signal ratio;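 also: HeLa cells with beta-lactamase reporter driven by heat shock elements; series mostly up to about 63 µM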)
Procedure, shortened: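 Beta-lactamase reporter read-out: FRET substrate fluorescence after 2.5 h at RT, following 5 h compound treatment at 37 C of HeLa cells carrying HSE-driven bla reporter; quantitative HTS format.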

[17] = qHTS assay to identify small molecule agonists of the peroxisome proliferator-activated receptor delta (PPARd) signaling pathway - cell viability counter screen (AID 743211); also: nearly all actives have a fitted effect of over 55% in size
Procedure, shortened: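 Viability of GeneBLAzer PPARd UAS-bla HEK293H cells was assessed after 17 h compound incubation at 37C, using CellTiter-Glo reagent added after the reporter read and luminescence recorded 30 min later.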

[18] = qHTS assay to identify small molecule antagonists of the peroxisome proliferator-activated receptor gamma (PPARg) signaling pathway - cell viability counter screen (AID 743194); also: nearly all actives have a fitted effect of over 55% in size
Procedure, shortened: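 Cytotoxicity counter screen in PPARg-bla HEK293H cells, same wells as reporter assay. Compounds plus 50 nM rosiglitazone (final) for 17 h at 37 C, then viability read by CellTiter-Glo luminescence.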

[19] = target: Peroxisome proliferator-activated receptor gamma (Homo sapiens) (UniProt P37231); assay: qHTS assay to identify small molecule agonists of the peroxisome proliferator-activated receptor gamma (PPARg) signaling pathway (AID 743094; active = well fitted activation curve with a large enough effect in the signal ratio in the repeat runs, not every such curve was filed as active; the % refers to the signal ratio)
Procedure, shortened: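 Fluorescence-based beta-lactamase readout in HEK293H PPARg UAS-bla cells after 17 h compound exposure (37C) and 1 h B/G FRET substrate incubation at room temperature.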

Aryl hydrocarbon receptor (Homo sapiens), sequence (P35869 whole entry, looked up): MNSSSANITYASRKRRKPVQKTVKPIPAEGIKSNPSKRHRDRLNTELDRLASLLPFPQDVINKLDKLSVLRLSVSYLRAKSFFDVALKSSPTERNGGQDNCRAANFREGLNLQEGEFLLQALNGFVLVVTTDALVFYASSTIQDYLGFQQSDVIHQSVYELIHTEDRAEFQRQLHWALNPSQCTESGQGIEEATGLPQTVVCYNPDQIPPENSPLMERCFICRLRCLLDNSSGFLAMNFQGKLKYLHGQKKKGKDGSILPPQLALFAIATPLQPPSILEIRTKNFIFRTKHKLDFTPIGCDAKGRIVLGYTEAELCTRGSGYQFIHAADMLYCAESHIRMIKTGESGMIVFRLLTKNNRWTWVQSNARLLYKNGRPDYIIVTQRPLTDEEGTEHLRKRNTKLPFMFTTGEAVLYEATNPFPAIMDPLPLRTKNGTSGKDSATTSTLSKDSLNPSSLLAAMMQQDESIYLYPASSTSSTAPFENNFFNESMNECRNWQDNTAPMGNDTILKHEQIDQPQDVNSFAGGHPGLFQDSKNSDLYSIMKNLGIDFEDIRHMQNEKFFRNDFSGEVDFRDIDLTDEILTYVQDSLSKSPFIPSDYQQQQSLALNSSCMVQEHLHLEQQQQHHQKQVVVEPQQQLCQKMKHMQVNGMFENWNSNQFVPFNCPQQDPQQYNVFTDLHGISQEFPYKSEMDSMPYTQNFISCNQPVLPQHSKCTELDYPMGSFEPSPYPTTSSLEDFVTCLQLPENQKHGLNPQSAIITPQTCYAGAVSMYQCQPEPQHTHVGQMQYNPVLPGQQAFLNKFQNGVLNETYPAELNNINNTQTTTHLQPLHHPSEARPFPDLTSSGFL
Peroxisome proliferator-activated receptor gamma (Homo sapiens), sequence (P37231 whole entry, looked up): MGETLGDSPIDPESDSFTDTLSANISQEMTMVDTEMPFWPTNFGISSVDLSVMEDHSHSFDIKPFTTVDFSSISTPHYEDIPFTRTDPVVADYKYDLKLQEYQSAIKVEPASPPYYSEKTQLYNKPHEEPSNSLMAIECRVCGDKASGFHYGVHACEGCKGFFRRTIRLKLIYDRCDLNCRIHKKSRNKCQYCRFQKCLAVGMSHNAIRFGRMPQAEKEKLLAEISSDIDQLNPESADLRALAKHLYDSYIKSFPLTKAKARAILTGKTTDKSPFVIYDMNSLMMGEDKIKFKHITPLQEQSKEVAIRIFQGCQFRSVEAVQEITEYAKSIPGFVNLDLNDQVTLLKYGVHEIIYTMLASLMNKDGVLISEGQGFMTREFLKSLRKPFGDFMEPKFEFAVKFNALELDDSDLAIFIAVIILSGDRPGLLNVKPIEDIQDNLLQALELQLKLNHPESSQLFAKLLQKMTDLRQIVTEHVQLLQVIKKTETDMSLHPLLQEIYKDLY
Aromatase (Homo sapiens), sequence (P11511 whole entry, looked up): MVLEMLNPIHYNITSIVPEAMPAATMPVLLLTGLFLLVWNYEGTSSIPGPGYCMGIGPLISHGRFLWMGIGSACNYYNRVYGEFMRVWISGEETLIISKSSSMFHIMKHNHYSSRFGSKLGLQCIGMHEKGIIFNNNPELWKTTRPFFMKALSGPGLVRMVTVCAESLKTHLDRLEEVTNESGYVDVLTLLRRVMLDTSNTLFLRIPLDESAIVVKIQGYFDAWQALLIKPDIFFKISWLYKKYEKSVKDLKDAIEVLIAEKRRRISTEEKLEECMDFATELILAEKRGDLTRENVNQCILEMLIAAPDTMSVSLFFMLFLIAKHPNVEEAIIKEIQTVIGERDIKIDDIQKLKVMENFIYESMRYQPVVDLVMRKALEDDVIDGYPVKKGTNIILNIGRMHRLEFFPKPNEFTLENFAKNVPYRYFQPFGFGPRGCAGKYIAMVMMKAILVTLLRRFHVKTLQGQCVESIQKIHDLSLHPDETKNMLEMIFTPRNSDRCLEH
Estrogen receptor (Homo sapiens), sequence (P03372 whole entry, looked up): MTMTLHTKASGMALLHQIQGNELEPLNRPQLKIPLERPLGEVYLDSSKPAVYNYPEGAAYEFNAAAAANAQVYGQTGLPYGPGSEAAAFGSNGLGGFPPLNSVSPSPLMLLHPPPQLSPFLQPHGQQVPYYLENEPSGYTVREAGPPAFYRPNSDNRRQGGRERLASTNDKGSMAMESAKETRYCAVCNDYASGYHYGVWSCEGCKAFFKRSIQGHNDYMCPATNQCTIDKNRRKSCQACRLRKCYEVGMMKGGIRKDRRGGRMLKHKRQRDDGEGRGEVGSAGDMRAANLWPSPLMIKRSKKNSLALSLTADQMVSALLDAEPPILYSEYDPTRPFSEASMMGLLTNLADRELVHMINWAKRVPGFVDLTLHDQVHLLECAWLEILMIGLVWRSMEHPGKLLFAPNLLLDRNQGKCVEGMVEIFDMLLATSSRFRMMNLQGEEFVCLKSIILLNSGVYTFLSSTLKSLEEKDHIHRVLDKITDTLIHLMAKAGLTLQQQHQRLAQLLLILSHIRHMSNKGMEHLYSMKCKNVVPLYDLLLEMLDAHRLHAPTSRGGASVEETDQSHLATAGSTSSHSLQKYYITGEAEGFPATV

| Compound | Potency [1] | outcome [2] | Potency [3] | Potency [4] | Potency [5] | Potency [6] | Potency [7] | Potency [8] | Potency (Aromatase (Homo sapiens)) | Potency [9] | Potency [10] | Potency [11] | Potency [12] | Potency [13] | Potency [14] | Potency [15] | Potency [16] | Potency [17] | Potency [18] | Potency [19] |
| --- | --- | --- | --- | --- | --- | --- | --- | --- | --- | --- | --- | --- | --- | --- | --- | --- | --- | --- | --- | --- |
| COC(=O)c1ccccc1C | inactive | inactive | inactive | inactive | inactive | inactive | inactive | inactive | inactive | inactive | inactive | inactive | inactive | inactive | inactive | inactive | inactive | inactive | – | – |
| CC(C)(c1cc(Br)c(OCC(Br)CBr)c(Br)c1)c1cc(Br)c(OCC(Br)CBr)c(Br)c1 (stereo not given) | inactive | inactive | inactive | inactive | inactive | inactive | inactive | inactive | inactive | inactive | inactive | inactive | inactive | inactive | inactive | inactive | – | inactive | inactive | – |
| O=C(O)[C@H](O)[C@@H](O)[C@H](O[C@@H]1O[C@H](CO)[C@H](O)[C@H](O)[C@H]1O)[C@H](O)CO | inactive | inactive | inactive | inactive | inactive | inactive | inactive | – | inactive | inactive | inactive | inactive | inactive | inactive | inactive | inactive | inactive | inactive | inactive | inactive |
| c1cnccn1 | inactive | inactive | inactive | inactive | inactive | inactive | inactive | inactive | inactive | inactive | – | inactive | inactive | inactive | inactive | inactive | inactive | inactive | inactive | – |
| Clc1nnc(Cl)c2ccccc12 | inactive | inactive | inactive | inactive | inactive | inactive | – | – | inactive | inactive | – | inactive | – | – | inactive | – | – | inactive | inactive | inactive |
| CCN(CC)c1ccc2c(-c3ccc(S(=O)(=O)O)cc3S(=O)(=O)[O-])c3ccc(=[N+](CC)CC)cc-3oc2c1 | 35.5 µM (active) | inactive | inactive | inactive | inactive | – | – | 7.94 µM (active) | 35.5 µM (active) | 3.98 µM (active) | inactive | 6.31 µM (active) | – | inactive | – | – | inactive | – | inactive | inactive |
